ASM inhibitor = inhibitors of human secretory acid sphingomyelinase. P17405. placental ASM, HMU-PC fluorogenic substrate, 60 min. Potency, µM (top dose mostly 57.5 µM), usual class: inhibitors. 0.006% of 340,000 active. AID 504937
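Steps: dispense placental human ASM, pin compound, wait 10 min at room temperature, add HMU-PC0 substrate at 9 uM final, incubate 60 min at 37 °C, add stop solution raising pH to 10, read fluorescence.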
Vif-APOBEC3G blk = inhibitors of Vif-APOBEC3G interaction; 0.076% of 410,000 active; Q9HC16; HeLa A3G-eYFP + Vif (tagged APOBEC3G with the HIV-1 protein that degrades it), YFP fluorescence, overnight; Potency, µM (titrated, usually from 46.1 µM), hits mostly inhibitors; further: nearly all actives have a fitted effect of over 60% in size
Target sequence (Q9HC16 whole entry, looked up): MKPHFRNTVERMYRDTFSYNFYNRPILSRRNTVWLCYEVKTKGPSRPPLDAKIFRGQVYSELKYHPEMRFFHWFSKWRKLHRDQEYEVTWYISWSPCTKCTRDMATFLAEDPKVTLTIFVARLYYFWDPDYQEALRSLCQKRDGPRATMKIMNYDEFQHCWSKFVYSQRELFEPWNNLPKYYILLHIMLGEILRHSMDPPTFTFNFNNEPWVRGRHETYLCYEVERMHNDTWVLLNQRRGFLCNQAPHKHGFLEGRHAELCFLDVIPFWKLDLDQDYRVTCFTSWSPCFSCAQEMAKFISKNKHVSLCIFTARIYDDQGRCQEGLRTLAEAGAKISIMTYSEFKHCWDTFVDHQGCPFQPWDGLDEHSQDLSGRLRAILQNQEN
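Read-out is eYFP fluorescence (Ex 488/Em 500-530) from Vif-expressing HeLa A3G-eYFP cells; more signal means A3G escaped Vif-mediated degradation. Cells plated overnight, compound pinned in, incubated overnight at 37 deg C.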
Akt phos inh = blocks phosphorylation of Akt; activity change, % for hits at 50 µM; Neuro2A IGF-stimulated pAkt S473 HTRF, 20 min; active compounds read low; 0.32% of 360,000 active; in the data active means activity change below about -80%; inconclusive means mostly about -51% to -80%
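Neuro2A cells (4,500/well, DMEM with 0.5% FBS) were treated with compound at a single 50 µM final concentration, stimulated with 6 nM IGF for 20 min at 37 °C, and lysed. Phospho-Akt Ser473 was read by HTRF as 665/615 ratio ×10^4.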
12-LOX inh = inhibitors of human 12S-lipoxygenase ALOX12. P18054. purified 12hLO, xylenol orange hydroperoxide absorbance. Potency, µM (titrated, usually from 108 µM), most hits filed as inhibitors. 1.1% of 580,000 active. AID 1671190
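Hydroperoxide product was detected by ferrous iron/xylenol orange as the 573 to 405 nm absorbance ratio. Arachidonic acid at 40 uM (final) was turned over for 30 min at room temperature by 150 nM human 12hLO, pH 7.0 Hepes buffer, after 15 min compound preincubation.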
Vif-A3F inh = inhibitors of Vif-A3F interaction; Potency, µM (highest dose often 46.1 µM); HeLa A3F-eYFP + Vif (tagged APOBEC3F with the HIV-1 protein that degrades it), YFP fluorescence increase; 0.2% of 390,000 active; further: nearly all actives have a fitted effect of over 65% in size
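HeLa cells stably expressing Vif plus C-terminally eYFP-tagged A3F were seeded, incubated overnight at 37 deg C, dosed with compound, incubated overnight again at 37 deg C. Yellow fluorescence (Ex 488/Em 500-530) reported blocked Vif-mediated A3F-eYFP degradation.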
PTAP TSG101 blk = blocks PTAP/TSG101 interaction to inhibit HIV-1 budding; Fluorescence polarization, FITC-PTAP peptide / Tsg101 binding; Potency, µM (titrated, usually from 115 µM), most hits filed as inhibitors; 340,000 tested, under 10 active; Q99816; active means well fitted inhibition curve with a large enough effect in the main read-out, with a control signal flat, not every such curve was filed as active; inconclusive means small, poorly fitted or top-dose-only effect, or effect the other way, or a change in a side signal; inactive means no such curve, though single readings can be large or run the other way
Target sequence (Q99816 whole entry, looked up): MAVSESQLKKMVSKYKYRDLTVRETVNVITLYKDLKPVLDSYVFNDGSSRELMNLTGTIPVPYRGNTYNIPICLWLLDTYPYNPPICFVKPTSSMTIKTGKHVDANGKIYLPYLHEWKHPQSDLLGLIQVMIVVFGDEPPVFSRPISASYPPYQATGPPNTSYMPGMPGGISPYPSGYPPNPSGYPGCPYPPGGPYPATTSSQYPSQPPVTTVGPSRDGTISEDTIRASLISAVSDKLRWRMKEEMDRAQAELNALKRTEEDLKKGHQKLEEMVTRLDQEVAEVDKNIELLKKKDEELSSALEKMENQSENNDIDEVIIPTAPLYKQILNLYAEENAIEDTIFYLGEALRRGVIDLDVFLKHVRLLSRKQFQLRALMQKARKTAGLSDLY
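Tsg101 binding domain (10 uM final) was mixed with compound and a FITC-labeled PTAP peptide (50 nM final) in HEPES pH 7.5 buffer with NaCl, Tween 20, EDTA and TCEP; fluorescence polarization was read after 20 min at r.t.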
A number is an active result; – = inactive; ? = inconclusive; · = not tested or not shown; ! = not active in a repeat. In the library only some 1.4% were active in any assay of this set; here they are far more common. Unless noted, the call rests on the fitted dose curve; in most records, active means well fitted curve in the direction sought with a large enough effect; inconclusive means small, poorly fitted or top-dose-only effect, or another doubt; inactive means no such curve, though single readings can be large; an effect the other way counts as inactive or inconclusive.

SMILES	ASM inhibitor	Vif-APOBEC3G blk	Akt phos inh	12-LOX inh	Vif-A3F inh	PTAP TSG101 blk
O=C(/C(=N/N=C/c1ccc(O)c(O)c1)c1ccccc1)c1ccccc1	?	–	–	40µM	–	–
O=C(N=c1ccn(-c2nc3ccccc3nc2NS(=O)(=O)c2ccc(Cl)cc2)cc1)c1cccs1	–	–	–	–	7.94µM	?
CC(=O)Nc1cc2c(=O)n(Cc3ccccc3)c(C)nc2cc1N1CCOCC1	–	–	–	14.1µM	–	–
CCOC(=O)CSC1=NC(=O)/C(=C\c2ccc(Cl)cc2)S1	–	–	–	44.7µM	·	–
Oc1c(I)cc(Cl)c2cccnc12	–	–	–	11µM	?	–
CCCCN(CCCC)CC(O)Cn1cc(/C=C/C(=O)c2ccccc2)c2ccccc21 (stereo not drawn)	·	–	·	45µM	?	·
CCN(CC)CCOc1ccc2c(c1)C(=O)c1cc(OCCN(CC)CC)ccc1-2	·	·	·	22.4µM!	·	·
CCc1ccc(-c2cn(C3CCCCC3)c(=S)[nH]2)cc1	–	–	–	20µM	?	–
COC(=O)C1=C(C)N(c2cccc(Cl)c2)C(=O)C1	–	–	-118%	?	–	–
COc1ccc(Cl)cc1-c1ccc2c(c1)C(=O)N1CC[C@H](NC(=O)c3cccs3)C[C@H]1C(=O)N2	·	·	·	–	·	·
O=c1[nH]c(=S)[nH]c2sccc12	–	–	–	8.9µM	–	–
Cc1ccc(NC(=S)NCC2CCCO2)cc1 (stereo not drawn)	–	–	–	–	–	–
COc1ccc(/C=C(\NC(=O)c2ccccc2)C(=O)OC[C@@H]2CCC[N+]3(C)CCCCC23)cc1OC (stereo partly drawn)	–	–	–	?	–	–
CC(C)(C)c1ccc(C(NC(=O)c2ccccc2)NC(=O)c2ccccc2)cc1	·	·	·	–	·	·
Cc1cccc(C)c1NC(=O)Cn1cc(S(=O)(=O)Cc2ccc(F)cc2)c2ccccc21	·	–	·	50.1µM	–	·
N#Cc1ccc(Oc2cccc(N)c2)cc1	·	·	·	–	·	·
COc1ccccc1/C=C/C(=O)NC(=S)N1CCN(C)CC1	–	–	–	–	–	–
CCOc1ccc2c(=O)c(Oc3ccccc3OCC)c(C)oc2c1	·	·	·	–	·	·
COc1ccccc1N(C(C)=O)C1=C(Cl)C(=O)c2ccccc2C1=O	·	?	–	14µM	?	·
C=Cc1cc2c(cc1O)CCC1C2CCC2(C)C(O)CCC12 (stereo not drawn)	–	–	–	?	–	–
Cc1ccc2sc(N(CCCN(C)C)C(=O)c3ccc(S(=O)(=O)N(C)C)cc3)nc2c1C	–	–	–	–	–	–
COCc1cc(=O)n(CC(=O)Nc2cc(OC)ccc2OC)c(N2CCOCC2)n1	·	·	·	–	·	·
O=C1NN(c2ccccc2)C(=O)/C1=C\c1ccccc1	–	–	–	?	?	–
Cc1ccc(S(=O)(=O)c2nc(-c3ccco3)oc2SC(C)c2ccccc2)cc1 (stereo not drawn)	·	–	·	?	–	·
Cc1sc2ncnc(Sc3ccccc3C(=O)Nc3ccc(Br)cc3)c2c1C	–	–	–	10µM	–	–
SMILES	ASM inhibitor	Vif-APOBEC3G blk	Akt phos inh	12-LOX inh	Vif-A3F inh	PTAP TSG101 blk
COc1ccc(CNc2ccnc(-c3ccc4c(c3)OCO4)n2)c(OC)c1	·	·	·	20µM	·	·
Cc1cccc(C)c1OCc1nc2c3c(ncn2n1)OC1=C(C(=O)CCC1)C3c1ccco1 (stereo not drawn)	·	·	·	–	·	·
C=CCOc1cccc(C2C(C(=O)c3ccco3)=C(O)C(=O)N2Cc2ccncc2)c1 (stereo not drawn)	–	–	–	?	–	–
CN(C)CCn1cc(C(=O)c2cc(F)ccc2O)cc1-c1nc2ccccc2c(=O)[nH]1	·	·	·	–	·	·
CCCCCCCCCCCCCCCC[n+]1ccc(C(N)=O)cc1	?	–	–	45µM	–	–
C/C(=N\NC(=O)c1ccncc1)C1CC1	·	·	·	–	·	·
CCC(=O)Nc1cccc(NC(=S)NC(=O)c2cccc(C)c2)c1	–	–	–	35µM	–	–
COc1cccc(C2CC(=O)N3CN(c4ccccc4F)CSC3=C2C#N)c1 (stereo not drawn)	–	–	–	8.9µM	–	–
Nc1c(C(=O)O)sc2nc(-c3ccc(F)cc3)cc(-c3ccccc3)c12	–	–	–	–	11.2µM	–
O=C(NCc1cccs1)Nc1cccs1	–	–	-114%	–	–	–
COc1ccc2ccccc2c1CN1CCN(Cc2ccccc2)CC1	–	–	–	–	–	–
O=[N+]([O-])c1cc(Cl)c(O)c2ncccc12	–	–	–	5.6µM	–	–
COc1ccccc1NS(=O)(=O)c1cc(N)ccc1N1CCCCC1	–	–	–	?	–	–
COc1cc(C=O)c(-c2ccccc2)cc1OC	·	·	·	–	·	·
Cc1noc(C)c1COc1cccc(C(=O)OCC(=O)N2CC(=O)Nc3ccccc32)c1	–	2.82µM	–	–	–	–
CSc1ccccc1NC(=O)c1c(Br)cnn1C	–	–	-121.9%	–	–	–
Cn1nnnc1SCCNCc1cc(Br)ccc1OCc1ccccc1Cl	·	–	·	–	13µM	·
CN(C)C(CNC(=O)CCc1ncc(-c2ccccc2F)o1)c1ccco1 (stereo not drawn)	·	·	·	–	·	·
CC(Sc1nc2cc(S(=O)(=O)N3CCCCC3)ccc2o1)C(=O)Nc1ccc(F)cc1Cl (stereo not drawn)	·	·	·	–	·	·
CC(C)NC(=O)/C(C#N)=C/c1ccc(C(=O)O)cc1	·	·	·	22µM	·	·
O=C1NN(c2cccc(Br)c2)C(=O)/C1=C\c1ccccc1	–	–	–	5.6µM	–	–
O=S(=O)(c1ccc2nc(N3CCN(c4ccc(F)cc4)CC3)ccc2c1)N1CCCCC1	–	–	–	?	–	–
O=C1/C(=C/c2ccc(O)cc2)SC(=S)N1CC1CCCO1 (stereo not drawn)	?	–	–	–	22.4µM	–
CC(C(=O)N(C)CC(=O)Nc1ccccc1C(F)(F)F)N1CCN(Cc2ccc(Cl)cc2)CC1 (stereo not drawn)	·	·	·	–	·	·
Cn1nnc(NC(=O)c2ccc3ccccc3c2)n1	–	–	–	–	–	–
SMILES	ASM inhibitor	Vif-APOBEC3G blk	Akt phos inh	12-LOX inh	Vif-A3F inh	PTAP TSG101 blk
Cc1ccc(CNC(=O)CSc2c3c(nc4cc(Cl)ccc24)CCCC3)o1	–	–	-103%	?	–	–
CCc1ccc2nc(SCC(=O)Nc3ccccc3N3CCOCC3)c(C#N)cc2c1	–	?	–	–	10µM	–
Cc1ccccc1CC(=O)Nc1cc(C(C)(C)C)on1	–	–	–	5µM	–	–
CCCC(=O)Nc1cccc(NC(=O)c2ccc3c(c2)OCO3)c1	–	–	-114.8%	–	·	–
CN(Cc1ccccc1)C(=O)c1cccc(-c2cnc3ccccc3c2)c1	·	·	·	–	·	·
CC(C)(C)c1ccc(/C=C2/C(=O)c3ccccc3OC2c2ccccc2)cc1 (stereo not drawn)	·	·	·	–	·	·
COc1ccc(S(=O)(=O)N2CCCCC2)cc1NC(=S)Nc1cccc(Cl)c1C	–	–	–	40µM	–	–
CCOc1cc(/C=C/C(=O)c2ccc(OC)c(CN3CCOCC3)c2)cc(Br)c1O	–	?	–	–	25µM	–
Cc1ccc(C)c(NC(=O)CCCc2ccccc2)c1	·	·	·	–	·	·

Assay outcomes deposited in PubChem by National Center for Advancing Translational Sciences (NCATS).
